Results taken from PubChem BioAssay (NCATS).
Results filed as inconclusive are left out. Calls of active or inactive are those of the source. Calls follow the shape of the dose curve; as a rule, active = well fitted cell-killing curve with a large enough effect; inconclusive = small, poorly fitted or top-dose-only effect, or effect the other way; inactive = no such curve, though single readings can be large or run the other way.

Assay: Quantitative High-Throughput drug screen in 47 multiple myeloma cell lines against the NCATS MIPE library collection: JJN3_DSMZ cell viability assay (AID 1918966; also: nearly all actives have a fitted effect of over 50% in size)
Settings: JJN3 myeloma cells viability, CellTiter-Glo ATP, 48 h; series mostly up to 45.8 µM; viability, % of DMSO: at the top concentration
Source text: PI: Beverly A. Mock Ph.D.
Laboratory of Cancer Biology and Genetics,
Center for Cancer Research, National Cancer Institute,
National Institute of Health, Bethesda, Maryland
Drug resistance and disease progression are common in multiple myeloma (MM) patients, underscoring the need for new therapeutic combinations. […] We hypothesized that effective combinations would reduce MYC expression and enhance p16 activity. […] These preclinical data identify potentially useful drug combinations for evaluation in drug-resistant MM and reveal potential mechanisms of combined drug sensitivity.
Described herein is the primary MIPE qHTS used to cherrypick compounds. Validated compounds were then further tested for potential synergistic activiy.
[1] Peat TJ, Gaikwad SM, Dubois W, Gyabaah-Kessie N, Zhang S, Gorjifard S, Phyo Z, Andres M, Hughitt VK, Simpson RM, Miller MA, Girvin AT, Taylor A, Williams D, D'Antonio N, Zhang Y, Rajagopalan A, Flietner E, Wilson K, Zhang X, Shinn P, Klumpp-Thomas C, McKnight C, Itkin Z, Chen L, Kazandijian D, Zhang J, Michalowski AM, Simmons JK, Keats J, Thomas CJ, Mock BA. Drug combinations identified by high-throughput screening promote cell cycle transition and upregulate Smad pathways in myeloma. Cancer Lett. 2023 Aug 1;568:216284. doi: 10.1016/j.canlet.2023.216284. Epub 2023 Jun 24. PMID: 37356470; PMCID: PMC10408729.
SEQUENCE No. (e.g., 1, 2, 3, etc.); […] (e.g., Cells, Incubation, Reagent, etc.); VALUE and DESCRIPTION.
1; Cells; 5 uL; white, solid bottom 1536-well Greiner assay plate.
2; Compounds; 23 nL; Kalypsis pin tool (Wako USA) equipped with a 1536-well pin head to transfer to the assay plates.
3; Incubation; 48 hours; 37C incubation.
4; Reagent;5uL; CellTiter Glo (Promega).
5; Detector; 425V; Luminescence; Viewlux PerkinElmer.
NOTES (numbers refer to Sequence numbers above)
1. The cell-based screening methods employed in this study were like those previously published. Briefly, the corresponding myeloma cell lines were screened in 1,536-well plates with 500 cells, 5-uL per well for inhibition of cell viability (assessed by measuring ATP levels with CellTiterGlo).
2. NCATS MIPE 4.0 library of approved and investigational drugs were added using the Kalypsis pin tool. Wells treated with DMSO only for 100% viability and media only wells for 0% viability were used as controls.
3. The assay plates were covered and incubated for 48 hours in a 37C, 5% CO2 incubator with controlled humidity.
4. After 48 hours, CellTilter-GloTM luminescent substrate mix (Promega) reagent was added to the assay plate and plates we incubated for 5 min at room temperature.
5. Signal was measured as median relative luminescence units on a ViewLux (PerkinElmer) multiplate reader.
[1] Heske CM, Davis MI, Baumgart JT, Wilson K, Gormally MV, Chen L, Zhang X, Ceribelli M, Duveau DY, Guha R, Ferrer M, Arnaldez FI, Ji J, Tran HL, Zhang Y, Mendoza A, Helman LJ, Thomas CJ. Matrix Screen Identifies Synergistic Combination of PARP Inhibitors and Nicotinamide Phosphoribosyltransferase (NAMPT) Inhibitors in Ewing Sarcoma. Clin Cancer Res. 2017 Dec 1;23(23):7301-7311. doi: 10.1158/1078-0432.CCR-17-1121. Epub 2017 Sep 12. PMID: 28899971; PMCID: PMC6636827.
Potency is read from the fitted curve at half-maximal effect.

| SMILES | Potency | viability, % of DMSO |
| --- | --- | --- |
| CC[C@@]1(O)C(=O)OCc2c1cc1n(c2=O)Cc2cc3c(CN(C)C)c(O)ccc3nc2-1 | 5.9 µM (active) | – |
| CN(C)C(=O)C(CCN1CCC(O)(c2ccc(Cl)cc2)CC1)(c1ccccc1)c1ccccc1 | 18.7 µM (active) | – |
| Nc1nc2c(ncn2COC(CO)CO)c(=O)[nH]1 | 20.9 µM (active) | – |
| CN(CCOc1ccc(NS(C)(=O)=O)cc1)CCc1ccc(NS(C)(=O)=O)cc1 | – | 151% (inactive) |
| CNCCCC12CCC(c3ccccc31)c1ccccc12 | 20.9 µM (active) | – |
| Cn1cnc2c1c(=O)[nH]c(=O)n2C | 16.6 µM (active) | – |
| CC(CCc1ccc(O)cc1)NCCc1ccc(O)c(O)c1 (stereo not given) | 14.8 µM (active) | – |
| Cc1cn([C@H]2C[C@H](N=[N+]=[N-])[C@@H](CO)O2)c(=O)[nH]c1=O | 5.26 µM (active) | – |
| CC1COc2c(N3CCN(C)CC3)c(F)cc3c(=O)c(C(=O)O)cn1c23 (stereo not given) | – | 139% (inactive) |
| NC(CO)C(=O)NNCc1ccc(O)c(O)c1O (stereo not given) | 11.8 µM (active) | – |
| NCCCCCC(=O)O | 0.0187 µM (active) | – |
| CC(C)NCC(O)c1ccc(O)c(O)c1 (stereo not given) | 20.9 µM (active) | – |
| CCOC(=O)C(C)(C)Oc1ccc(Cl)cc1 | – | 130% (inactive) |
| C[C@](N)(Cc1ccc(O)c(O)c1)C(=O)O | 18.7 µM (active) | – |
| Nc1c2c(nc3ccccc13)CCCC2 | 5.26 µM (active) | – |
| O=C1c2c(O)ccc(O)c2C(=O)c2c(NCCNCCO)ccc(NCCNCCO)c21 | 4.18 µM (active) | – |
| O=C(c1ccc(OCCN2CCCCC2)cc1)c1c(-c2ccc(O)cc2)sc2cc(O)ccc12 | 20.9 µM (active) | – |
| OCCN(CCO)c1nc(N2CCCCC2)c2nc(N(CCO)CCO)nc(N3CCCCC3)c2n1 | 23.5 µM (active) | – |
| NC(=O)NO | 2.35 µM (active) | – |
| CC[N+](CC)(CC)CCOc1cccc(OCC[N+](CC)(CC)CC)c1OCC[N+](CC)(CC)CC | – | 121% (inactive) |

| SMILES | Potency | viability, % of DMSO |
| --- | --- | --- |
| CN1C(C(=O)Nc2ccccn2)=C(O)c2ccccc2S1(=O)=O | – | 127% (inactive) |
| CN(Cc1cnc2nc(N)nc(N)c2n1)c1ccc(C(=O)N[C@@H](CCC(=O)O)C(=O)O)cc1 | 0.0469 µM (active) | – |
| Cc1ccc(C(=O)Nc2ccc(S(=O)(=O)O)c3cc(S(=O)(=O)O)cc(S(=O)(=O)O)c23)cc1NC(=O)c1cccc(NC(=O)Nc2cccc(C(=O)Nc3cc(C(=O)Nc4ccc(S(=O)(=O)O)c5cc(S(=O)(=O)O)cc(S(=O)(=O)O)c45)ccc3C)c2)c1 | – | 144% (inactive) |
| O=C1N(c2ccccc2)c2ccccc2C1(Cc1ccncc1)Cc1ccncc1 | – | 195% (inactive) |
| CC#C[C@]1(O)CC[C@H]2[C@@H]3CCC4=CC(=O)CCC4=C3[C@@H](c3ccc(N(C)C)cc3)C[C@@]21C | 1.48 µM (active) | – |
| Cc1ccccc1N1C(=O)c2cc(S(N)(=O)=O)c(Cl)cc2NC1C (stereo not given) | 4.69 µM (active) | – |
| NCCc1cnc[nH]1 | – | 133% (inactive) |
| O=C(Nc1ccc([N+](=O)[O-])cc1Cl)c1cc(Cl)ccc1O | 1.87 µM (active) | – |
| CCN1CCCC1CNC(=O)c1cc(S(=O)(=O)CC)c(N)cc1OC (stereo not given) | – | 128% (inactive) |
| CN1C2CCC1CC(OC(=O)C(CO)c1ccccc1)C2 (stereo not given) | – | 132% (inactive) |
| CN1CCN(CCCN2c3ccccc3Sc3ccc(Cl)cc32)CC1 | 18.7 µM (active) | – |
| C[C@@H]1CC(=O)NN=C1c1ccc(NN=C(C#N)C#N)cc1 | 20.9 µM (active) | – |
| CC(COc1ccccc1)N(CCCl)Cc1ccccc1 (stereo not given) | – | 109% (inactive) |
| CCCCc1oc2ccccc2c1C(=O)c1cc(I)c(OCCN(CC)CC)c(I)c1 | 18.7 µM (active) | – |
| CN(C)CCC=C1c2ccccc2C=Cc2ccccc21 | 18.7 µM (active) | – |
| Cn1c(=O)c2c(ncn2C)n(C)c1=O | – | 123% (inactive) |
| COc1ccccc1N1CCN(CC(O)COc2cccc3ccccc23)CC1 (stereo not given) | – | 127% (inactive) |
| NC12CC3CC(CC(C3)C1)C2 | – | 134% (inactive) |
| CCCNCC(O)COc1ccccc1C(=O)CCc1ccccc1 (stereo not given) | – | 108% (inactive) |
| NS(=O)(=O)c1cc2c(cc1Cl)NCNS2(=O)=O | 7.43 µM (active) | – |
